Among the data in PubChem BioAssay (NCI) are growth inhibition values, retold here.

Structures are written as SMILES. Compounds without any hit were thinned out: in the full panel of roughly 79,000, 15% have a hit. Values without a mark were called inactive. Activity calls are given as the source filed them. Cut-off read from the data, not from the text of the source: active = growth inhibition above about 70%; inactive = the rest.

Assay [1] can be described thus: NCI Yeast Anticancer Drug Screen. Data for the rad50 strain (AID 155).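 Note: 0% = growth of vehicle-only cultures of the same strain.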 The note with it: S. cerevisiae rad50 strain growth inhibition, active compounds read high. The essentials: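 Yeast carrying a defined DNA repair defect were exposed to test compounds, and growth was compared with vehicle-treated controls to give percent inhibition.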
Assay [2] is described as follows: NCI Yeast Anticancer Drug Screen. Data for the mec2-1 strain (AID 157). The note with it: S. cerevisiae mec2-1 strain, active compounds read high. The essentials:
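Readout is yeast growth inhibition, normalised to vehicle-treated controls, in the mec2-1 strain exposed to compound.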

Assay [3] can be described thus: NCI Yeast Anticancer Drug Screen. Data for the sgs1 mgt1 strain (AID 161).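 Note: 0% = growth of cultures given vehicle only.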 The note with it: S. cerevisiae sgs1 mgt1 strain, active compounds read high. Summed up:
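Percent growth inhibition was derived by comparing compound-exposed mutant yeast with vehicle-exposed cultures. The strain carries alterations in DNA damage repair.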

Assay [4] in a line: NCI Yeast Anticancer Drug Screen. Data for the cln2 rad14 strain (AID 165).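 Note: 0% = growth equal to vehicle treated cultures.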 As to conditions: S. cerevisiae cln2 rad14 strain, active compounds read high. Summed up: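 Relative to vehicle controls, growth inhibition of compound-treated cln2 rad14 yeast was recorded.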
The nature of assay [5]: NCI Yeast Anticancer Drug Screen. Data for the bub3 strain (AID 167). The note with it: S. cerevisiae bub3 mutant strain, active compounds read high. Summed up: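 Compounds were applied to a genetically altered yeast strain carrying a cell-cycle control defect. Growth inhibition was scored against vehicle-treated controls.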
The nature of assay [6]: NCI Yeast Anticancer Drug Screen. Data for the mlh1 rad18 strain (AID 175). The note with it: S. cerevisiae mlh1 rad18 strain growth inhibition, active compounds read high. Summed up: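 Test agents were incubated with a yeast strain of defined genotype (DNA damage repair defect). Inhibition of growth was derived by comparison with vehicle-exposed cultures.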
Setting [7] is: at 5.0 µM (retest, dose inferred, filed as 0.5).
The mark [8] stands for this setting: at 50.0 µM (retest, dose inferred, filed as 5.0).

Turning to `CN(C)c1ccccc1CC(c1c[nH]c2ccccc12)c1c[nH]c2ccccc12`, the growth inhibition in assay [1] (setting [7]) was 82% (active); in assay [1] (setting [8]) it was 90% (active); in assay [1] (at 50.0 µM), 84.8% (active); in assay [2] (setting [7]), 73% (active); in assay [2] (setting [8]), 93% (active); in assay [2] (at 50.0 µM), 89.5% (active). The growth inhibition was 67% in assay [3] (setting [7]); 91% (active) in assay [3] (setting [8]); 87.6% (active) in assay [3] (at 50.0 µM); 50% in assay [4] (setting [7]); 94% (active) in assay [4] (setting [8]); 86.2% (active) in assay [4] (at 50.0 µM). Moreover, the growth inhibition in assay [5] (setting [7]) is 66%; in assay [5] (setting [8]) it was 91% (active); in assay [5] (at 50.0 µM) it was 85.2% (active); in assay [6] (setting [7]) it was 92% (active); in assay [6] (setting [8]), 87% (active); in assay [6] (at 50.0 µM) it was 82% (active).
Regarding `[Cl][Ge]([c]1ccccc1)[c]1ccccc1.[Cl][Ge]([c]1ccccc1)[c]1ccccc1`, the growth inhibition is 22% in assay [1] (setting [7]); 73% (active) in assay [1] (setting [8]); 33.4% in assay [1] (at 50.0 µM); 19% in assay [2] (setting [7]); 79% (active) in assay [2] (setting [8]); 41.5% in assay [2] (at 50.0 µM). The growth inhibition in assay [3] (setting [7]) was 23%; in assay [3] (setting [8]), 80% (active); in assay [3] (at 50.0 µM), 55.1%; in assay [4] (setting [7]), 4%; in assay [4] (setting [8]), 70% (active); in assay [4] (at 50.0 µM) it was -4.65%. Also, the growth inhibition was 16% in assay [5] (setting [7]); 80% (active) in assay [5] (setting [8]); 34.5% in assay [5] (at 50.0 µM); 12% in assay [6] (setting [7]); 78% (active) in assay [6] (setting [8]); 76.3% (active) in assay [6] (at 50.0 µM).
Consider `CC1=C[P+](c2ccccc2)(c2ccccc2)C=C(c2ccccc2)O1`, for which the growth inhibition was 51% in assay [1] (setting [7]); 94% (active) in assay [1] (setting [8]); 84.5% (active) in assay [1] (at 50.0 µM); 24% in assay [2] (setting [7]); 98% (active) in assay [2] (setting [8]); 88.1% (active) in assay [2] (at 50.0 µM). The growth inhibition in assay [3] (setting [7]) is 25%; in assay [3] (setting [8]) it was 94% (active); in assay [3] (at 50.0 µM), 87.4% (active); in assay [4] (setting [7]), 42%; in assay [4] (setting [8]), 89% (active); in assay [4] (at 50.0 µM), 84.8% (active). The growth inhibition in assay [5] (setting [7]) was 64%; in assay [5] (setting [8]) it was 97% (active); in assay [5] (at 50.0 µM), 90.4% (active); in assay [6] (setting [7]), 34%; in assay [6] (setting [8]) it was 93% (active); in assay [6] (at 50.0 µM), 89% (active).
Regarding `CC(C)CC(C(=O)SCC(C)N1CCCC1)c1ccccc1` (stereo not given), the growth inhibition in assay [1] (setting [7]) is 0%; in assay [1] (setting [8]) it was 35%; in assay [1] (at 50.0 µM) it was 48%; in assay [2] (setting [7]), 8%; in assay [2] (setting [8]), 33%; in assay [2] (at 50.0 µM), 36.1%. Moreover, the growth inhibition was 26% in assay [3] (setting [7]); 56% in assay [3] (setting [8]); 49.6% in assay [3] (at 50.0 µM); 12% in assay [4] (setting [7]); 43% in assay [4] (setting [8]); 71.4% (active) in assay [4] (at 50.0 µM). The growth inhibition in assay [5] (setting [7]) was 15%; in assay [5] (setting [8]), 59%; in assay [5] (at 50.0 µM), 51.8%; in assay [6] (setting [7]), 11%; in assay [6] (setting [8]), 37%; in assay [6] (at 50.0 µM) it was 59.2%.
With `CC(C)SC(=S)Nc1ccc(Cl)c([N+](=O)[O-])c1`, the growth inhibition in assay [1] (setting [7]) was 25%; in assay [1] (setting [8]), 99% (active); in assay [1] (at 50.0 µM) it was 99.3% (active); in assay [2] (setting [7]), 15%; in assay [2] (setting [8]), 99% (active); in assay [2] (at 50.0 µM) it was 99.6% (active). The growth inhibition in assay [3] (setting [7]) is 18%; in assay [3] (setting [8]) it was 100% (active); in assay [3] (at 50.0 µM), 99.5% (active); in assay [4] (setting [7]), 2%; in assay [4] (setting [8]), 99% (active); in assay [4] (at 50.0 µM), 99.2% (active). Also, the growth inhibition in assay [5] (setting [7]) was 12%; in assay [5] (setting [8]), 99% (active); in assay [5] (at 50.0 µM), 99.5% (active); in assay [6] (setting [7]), 30%; in assay [6] (setting [8]) it was 99% (active); in assay [6] (at 50.0 µM), 99.4% (active).
Regarding `O=c1onc(-c2ccc(Cl)cc2)c2ccccc12`, the growth inhibition was 8% in assay [1] (setting [7]); 3% in assay [1] (setting [8]); 6.6% in assay [1] (at 50.0 µM); 4% in assay [2] (setting [7]); 3% in assay [2] (setting [8]); 16.4% in assay [2] (at 50.0 µM). For the same molecule, the growth inhibition in assay [3] (setting [7]) was 7%; in assay [3] (setting [8]), 5%; in assay [3] (at 50.0 µM) it was -1.2%; in assay [4] (setting [7]) it was 5%; in assay [4] (setting [8]) it was 6%; in assay [4] (at 50.0 µM), 82.7% (active). For the same molecule, the growth inhibition in assay [5] (setting [7]) is 2%; in assay [5] (setting [8]) it was 6%; in assay [5] (at 50.0 µM) it was 14.4%; in assay [6] (setting [7]) it was -1%; in assay [6] (setting [8]), 4%; in assay [6] (at 50.0 µM), 8.15%.
Turning to `COC1=Nc2ccccc2/C=C\c2ccccc21`, the growth inhibition in assay [1] (setting [7]) is -136%; in assay [1] (setting [8]), -77%; in assay [1] (at 50.0 µM) it was 78.5% (active); in assay [2] (setting [7]), -50%; in assay [2] (setting [8]) it was -57%; in assay [2] (at 50.0 µM) it was 82.2% (active). Also, the growth inhibition is -67% in assay [3] (setting [7]); -53% in assay [3] (setting [8]); 67.7% in assay [3] (at 50.0 µM); -49% in assay [4] (setting [7]); -60% in assay [4] (setting [8]); 25.2% in assay [4] (at 50.0 µM). For the same molecule, the growth inhibition in assay [5] (setting [7]) was -62%; in assay [5] (setting [8]), -85%; in assay [5] (at 50.0 µM) it was 43.7%; in assay [6] (setting [7]) it was -124%; in assay [6] (setting [8]), -118%; in assay [6] (at 50.0 µM), 69.5%.
In the case of `NC(=O)SCC(=O)Nc1ccccc1`, the growth inhibition in assay [1] (setting [7]) was 5%; in assay [1] (setting [8]), 82% (active); in assay [1] (at 50.0 µM), 86.5% (active); in assay [2] (setting [7]), -1%; in assay [2] (setting [8]) it was 83% (active); in assay [2] (at 50.0 µM) it was 67.9%. Also, the growth inhibition in assay [3] (setting [7]) is 1%; in assay [3] (setting [8]), 82% (active); in assay [3] (at 50.0 µM), 87.8% (active); in assay [4] (setting [7]) it was 5%; in assay [4] (setting [8]) it was 81% (active); in assay [4] (at 50.0 µM) it was 80% (active). Further, the growth inhibition in assay [5] (setting [7]) is 3%; in assay [5] (setting [8]), 83% (active); in assay [5] (at 50.0 µM), 83.6% (active); in assay [6] (setting [7]) it was 3%; in assay [6] (setting [8]), 87% (active); in assay [6] (at 50.0 µM), 87.2% (active).
As to `CCCCCCCCCCCCCCCCN1CCSCC1`, the growth inhibition in assay [1] (setting [7]) was 39%; in assay [1] (setting [8]), 98% (active); in assay [1] (at 50.0 µM), 98.3% (active); in assay [2] (setting [7]) it was 45%; in assay [2] (setting [8]) it was 99% (active); in assay [2] (at 50.0 µM), 99% (active). The growth inhibition is 65% in assay [3] (setting [7]); 99% (active) in assay [3] (setting [8]); 98.9% (active) in assay [3] (at 50.0 µM); 23% in assay [4] (setting [7]); 99% (active) in assay [4] (setting [8]); 98.7% (active) in assay [4] (at 50.0 µM). For the same molecule, the growth inhibition in assay [5] (setting [7]) is 36%; in assay [5] (setting [8]), 99% (active); in assay [5] (at 50.0 µM), 99% (active); in assay [6] (setting [7]), 69%; in assay [6] (setting [8]), 99% (active); in assay [6] (at 50.0 µM), 98.7% (active).
With `O=[N+]([O-])/C=C/C=C/c1ccco1`, the growth inhibition is -1% in assay [1] (setting [7]); 98% (active) in assay [1] (setting [8]); 99.6% (active) in assay [1] (at 50.0 µM); 3% in assay [2] (setting [7]); 99% (active) in assay [2] (setting [8]); 64.2% in assay [2] (at 50.0 µM). Further, the growth inhibition was 6% in assay [3] (setting [7]); 94% (active) in assay [3] (setting [8]); 97.2% (active) in assay [3] (at 50.0 µM); 2% in assay [4] (setting [7]); 99% (active) in assay [4] (setting [8]); 99.1% (active) in assay [4] (at 50.0 µM). Also, the growth inhibition is 7% in assay [5] (setting [7]); 98% (active) in assay [5] (setting [8]); 99.1% (active) in assay [5] (at 50.0 µM); -5% in assay [6] (setting [7]); 98% (active) in assay [6] (setting [8]); 95.8% (active) in assay [6] (at 50.0 µM).
